Compound activity as filed in PubChem BioAssay.
Hits are enriched below; roughly 2.4% of the tested compounds scored in any of these assays.
GLP1R inv ag = qHTS of GLP-1 Receptor Inverse Agonists (Inhibition Mode) | Glucagon-like peptide 1 receptor (Homo sapiens), P43220 | HEK293 GLP-1R CRE-luciferase, luminescence, 24 h; GLP-1R form is constitutively active | Potency, µM (doses to about 38.3 µM), for inactives: at the highest dose activity change, negative = inhibition, hits mostly inhibitors | hit rate 1.6% among 410,000 | AID 624417, 2012; further: potency means the concentration at half of the fitted maximal effect; on the % scale 0 is the no-effect control and ±100 the full control effect; nearly all actives have a fitted effect of over 55% in size
Target sequence (P43220 whole entry, looked up): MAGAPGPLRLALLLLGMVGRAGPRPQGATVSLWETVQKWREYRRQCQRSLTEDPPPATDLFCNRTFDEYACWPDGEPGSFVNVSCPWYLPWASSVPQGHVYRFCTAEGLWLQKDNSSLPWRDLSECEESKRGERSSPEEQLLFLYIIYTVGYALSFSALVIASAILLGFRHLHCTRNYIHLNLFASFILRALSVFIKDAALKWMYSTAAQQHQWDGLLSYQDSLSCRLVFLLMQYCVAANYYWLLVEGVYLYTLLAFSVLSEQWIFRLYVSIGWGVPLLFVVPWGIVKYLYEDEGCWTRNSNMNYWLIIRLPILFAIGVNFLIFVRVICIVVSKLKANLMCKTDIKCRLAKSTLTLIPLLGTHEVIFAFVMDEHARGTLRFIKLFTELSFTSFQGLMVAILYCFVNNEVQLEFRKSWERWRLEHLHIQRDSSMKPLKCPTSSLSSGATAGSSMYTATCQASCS
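Using stably transfected HEK293 (constitutively active GLP-1R, cAMP-luciferase reporter), compounds were incubated 24 hr and luciferase measured by luminescence.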
TRHR PAM = qHTS for Small Molecule Agonists and Allosteric Enhancers of Human TRH Receptor: Primary Screen for Enhancers | Thyrotropin-releasing hormone receptor (Homo sapiens), P34981 | TRHR cells, fluo-8 calcium fluorescence, EC20 TRH enhancement | enhancement, % at 2 µM | hit rate 0.66% among 360,000 | AID 493056, 2011; in the data active means enhancement above about 30%; further: 0% is about no effect
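TRHR-expressing cells loaded with fluo-8 calcium dye were read kinetically (ex 480/em 530) during compound addition, then stimulated with an EC20 of TRH (10 nM final). Enhancement of the Gq-mediated intracellular calcium response was scored.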
GLP1R ag = qHTS of GLP-1 Receptor Agonists; Glucagon-like peptide 1 receptor (Homo sapiens), P43220; HEK293 GLP-1R CRE-luciferase, luminescence, 4-6 h; cells express a hypersensitive GLP-1R form; Potency, µM (top dose mostly 45.6 µM), inactives show at the highest dose activation, usual class: activators; hit rate 0.007% among 380,000; AID 624172, 2012; further: potency means the concentration at half of the fitted maximal effect; % of control where 0% means no effect
TRHR agonist = qHTS for Small Molecule Agonists and Allosteric Enhancers of Human TRH Receptor: Primary Screen for Agonists. hit rate 0.18% among 360,000. AID 493084, 2011. TRHR cells, calcium flux fluo-8, FDSS agonist mode. Thyrotropin-releasing hormone receptor (Homo sapiens), P34981. activation, % at 2 µM; in the data active means activation above about 30%; further: 0% is about no effect
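Agonist-mode FDSS calcium read (Ex 480/Em 530, 1 s cycles) in 1536-well TRHR cells with fluo-8 dye, after 10-cycle baseline and 23 nL compound addition; TRH at EC20 (10 nM final) added afterwards for the enhancer phase.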
PTHR1 agonist = qHTS for PTHR1 Agonists: Primary Screen | HEK293 GP2 PTHR1 cells, GloSensor cAMP luminescence, 1 h | Potency, µM (highest dose often 115 µM), without a hit: at the top dose activation, usual class: activators | Parathyroid hormone/parathyroid hormone-related peptide receptor (Homo sapiens), Q03431 | hit rate 0.075% among 410,000; further: potency means the concentration at half of the fitted maximal effect; nearly all actives have a fitted effect of over 55% in size
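HEK-293-derived GP2 cells expressing PTHR1 and a GloSensor cAMP reporter, 3,000/well, plated overnight, given luciferin plus IBMX (each 0.5 mM as added) for 1 h at 37 °C, then compound for 1 h at 37 °C. Luminescence was read after 15 min at room temperature.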
HEK293 tox = qHTS of GLP-1 Receptor Inverse Agonists: Cytotox Screen; HEK293 cAMP-luciferase reporter cells, luminescence, 24 h; Potency, µM (doses to about 38.3 µM), for the others: top-dose activity change, negative = inhibition, usual class: inhibitors; hit rate 0.13% among 410,000; AID 624418, 2012;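 further: loss of luciferase light is scored as toxicity; potency means the concentration at half of the fitted maximal effect; on the % scale 0 is the no-effect control and ±100 the full control effect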
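Cells in DMEM/10% Nu serum/1% pen-strep, 1536-well format. Pre-incubated 12 h, dosed with 23 nL compound, incubated a further 24 h. Luciferase detection, 12 min at room temp, luminescence.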
Active calls of the source: *; i = inactive; ? = inconclusive; / = not tested or not shown; [ ] = dose if it differs, or a comment. Unless noted, the call rests on the fitted dose curve; in most records, active means well fitted curve in the direction sought with a large enough effect; inconclusive means small, poorly fitted or top-dose-only effect, or another doubt; inactive means no such curve, though single readings can be large; an effect the other way counts as inactive or inconclusive.

SMILES | GLP1R inv ag | TRHR PAM | GLP1R ag | TRHR agonist | PTHR1 agonist | HEK293 tox
COC(=O)c1ccc(C(=O)OC)c(NC(=O)CN(C)Cc2ccccc2)c1 | ? | 31.4* | 35.3% | 0.5 | -7.7% | -3.8%
Cc1ccc2cc(NC(=O)c3ccc(C(C)(C)C)cc3)ccc2n1 | 3.98µM* | 3.0 | -4.4% | -1.0 | -29.4% | -35.2%
COC(=O)c1ccc(-n2cncn2)c([N+](=O)[O-])c1 | -6.1% | 36.9* | 0.9% | 0.1 | -28.1% | 0.5%
CCOC(=O)c1c(C)c(C(=O)NCc2cccnc2)c(C)n1C | 0.0% | -7.5 | -3.7% | 0.0 | i | -0.5%
CC(=O)c1c(C)[nH]c(C(=O)Nc2ccc(Cl)cc2F)c1C | 0.8% | 1.3 | 23.3% | -0.7 | -17.8% | 5.3%
Cc1ccc(-c2nc(SCC(=O)Nc3cc(S(=O)(=O)N4CCCCC4)ccc3Cl)n[nH]2)cc1 | 10µM* | -12.1 | 13.6% | 0.4 | -32.7% | ?
O=C(CC1SC(N2CCCC2)=NC1=O)Nc1ccc(C(=O)Nc2ncccc2O)cc1 (stereo not given) | 156.4% | 0.4 | 5.4% | 0.2 | i | 3.8%
CCSc1nnc(NC(=O)NC(C)(C(F)(F)F)C(F)(F)F)s1 | 10µM* | -4.3 | -1.2% | 1.5 | -28.8% | -22.3%
O=C(Nc1ccc(Br)cc1)c1cc(S(=O)(=O)NC2CCCC2)ccc1F | ? | 3.4 | / | -0.5 | -24.4% | -0.3%
COc1cc(OC)cc(C(=O)Nc2ccc3nc(N4CCCCC4)cc(C)c3c2)c1 | 11.2µM* | 4.8 | / | -0.3 | 4.7% | -18.9%
CC(C)C(=O)Nc1cccc(COc2ccccc2CN(Cc2ccccc2)C(=O)OC(C)(C)C)c1 | 11.2µM* | / | 4.7% | / | i | -2.8%
COc1ccccc1N(Cc1ccccc1)S(=O)(=O)c1cccc(C(=O)NC2CC(C)(C)NC(C)(C)C2)c1 | 5.01µM* | 13.8 | -30.4% | 2.2 | -19.5% | ?
S=c1[nH]cnc2sc(-c3ccccc3)cc12 | -6.0% | 8.7 | 1.4% | 0.3 | -18.6% | 5.62µM*
OCCCc1nc2n(n1)C(c1cccs1)C=C(c1ccc(Br)cc1)N2 (stereo not given) | / | -3.0 | / | 44.8* | / | /
O=C(NC1CCC(O)CC1)c1cc(-c2ccco2)nc2ccccc12 (stereo not given) | 3.7% | 3.8 | -4.1% | 2.2 | -25.8% | 16.8%
O=C(CN1CCN(Cc2ccccc2Cl)C1=O)NCc1ccco1 | -28.6% | 2.7 | -5.9% | -0.4 | i | -19.2%
CC(=O)c1cccc(NC(=O)COC(=O)c2ccccc2C)c1 | 4.1% | 31.0* | 11.1% | -1.1 | -36.3% | -1.7%
CCCCCCN1C[C@@H](n2cc(COC(=O)c3ccccc3)nn2)[C@H](O)C[C@@H]1c1ccc(OC)cc1 | 14.1µM* | / | -3.1% | / | -28.5% | -22.7%
Cc1ccccc1C(=O)NC(=S)Nc1ccc(S(=O)(=O)N(C)c2ccccc2)cc1 | 8.91µM* | 2.8 | -6.5% | -0.6 | -9.7% | 8.4%
N#Cc1ccc(/C=C2\CCCCn3c2nc2cc(C(=O)O)ccc2c3=O)cc1 | -5.0% | -0.6 | 2.0% | 0.4 | i | -13.3%
N#C/C(=C\c1ccc(O)c(O)c1)C(=O)NCCc1ccccc1 | ? | 0.6 | ? | 2.6 | -5.9% | -25.7%
C(=N\N1CCN(C2c3ccccc3-c3ccccc32)CC1)/c1cccnc1 | 11.2µM* | -8.4 | 4.1% | -0.2 | -5.4% | -20.7%
CCOc1ccc(C2=C(C=C(C#N)C#N)C(c3ccccc3)c3ccccc3O2)cc1 (stereo not given) | 6.31µM* | -7.6 | -3.7% | 0.4 | -24.8% | -12.3%
COc1cccc2c1Oc1cc([N+](=O)[O-])cc(N(C)C(C)=O)c1C=C2 | 17.5% | 0.7 | 15.5% | -0.2 | -3.7% | -16.4%
CCC(NC(=O)Nc1nccs1)(C(F)(F)F)C(F)(F)F | ? | -11.3 | -3.8% | 0.3 | -6.8%[57.5 µM] | -4.3%
SMILES | GLP1R inv ag | TRHR PAM | GLP1R ag | TRHR agonist | PTHR1 agonist | HEK293 tox
O=C(Cc1ccccc1)N/N=C/c1ccc2cccc(O)c2n1 | ? | -0.3 | 6.4% | -0.1 | -5.8% | 5.62µM*
O=C(CN1C(=O)NC2(CCCC2)C1=O)Nc1cccc(Cl)c1Cl | -23.2% | -1.3 | 8.5% | 0.4 | -10.3% | 0.7%
COc1ccc(S(=O)(=O)N2CC3CCCN3c3cc(C(F)(F)F)ccc32)cc1 (stereo not given) | 10µM* | 11.1 | -2.9% | -0.1 | i | 18.7%
CSCCC(=O)NC1CC(C)(C)Cc2c1cnn2-c1ccccc1C (stereo not given) | 12.4% | -1.0 | -2.2% | -0.5 | -33.2% | 0.5%
CN(C)CC(O)COC(c1ccc(Cl)cc1)c1ccc(Cl)cc1 (stereo not given) | ? | -0.5 | 8.6% | 2.2 | i | ?
Cc1ccc2cc(NC(=O)Cc3ccccc3)ccc2n1 | -10.4% | 3.1 | -6.5% | 0.2 | -29.7% | 2.9%
CCOC(=O)c1c(CC(C)C)csc1NC(=O)c1ccccc1C(=O)O | 11.2µM* | -1.5 | -2.0% | 1.4 | -2.8% | -10.4%
O=C1[C@H]2[C@@H](c3ccccc3)N[C@]3(CCCN(Cc4ccc(C(F)(F)F)cc4)C3=O)[C@H]2C(=O)N1Cc1ccccc1 | 11.2µM* | / | -3.9% | / | -45.5% | -0.5%
C1CCN(C2CCN(c3nc4nonc4nc3N3CCSCC3)CC2)C1 | 22.3% | -5.8 | -0.5% | 0.3 | i | 3.1%
Clc1ccc2c(c1)NC(c1ccncc1)=NC(c1cccs1)=N2 | 14.3% | 1.9 | / | -2.0 | i | 12.5%
CCOc1cccc(C(=O)Nc2ccc(S(=O)(=O)N(Cc3ccccc3)c3ccccc3)cc2)c1 | 3.16µM* | -5.0 | / | 1.6 | -16.4% | 1.6%
COC(=O)[C@@H]1C[C@H]2CC[C@H](O)C[C@H]2N1Cc1ccccc1OS(=O)(=O)c1ccc(C)cc1 | 11.2% | 1.4 | 4.7% | -0.7 | i | 2.5%
CCn1cc(C(=O)OCC(=O)Nc2cc(S(=O)(=O)N(C)C)ccc2C)c(=O)c2ccc(C)nc21 | ? | 2.1 | 4.7% | 0.2 | -4.9% | -9.3%
CCCCCOc1ccc(Br)cc1/C(C)=N/NC1=NCCN1 | 2.24µM* | -6.5 | 0.9% | 0.1 | -6.1%[57.5 µM] | ?
CC(C)/C=N/Nc1nc(-c2ccc(Br)cc2)cs1 | 5.62µM* | 2.1 | -4.8% | 0.2 | -57.8% | -6.3%
CC(C)N(CC(N)=O)C(=O)c1sc2cc(F)ccc2c1Cl | 2.4% | 2.5 | 0.0% | 0.3 | -21.8% | 0.8%
Cc1cc(C)n(-c2ccc(C(=O)N3CCN(S(=O)(=O)c4cccc(Br)c4)CC3)cc2)n1 | ? | / | 2.2% | / | -50.6% | 0.4%
